Some test systems named below: SK-MEL-2 melanoma; EKVX NSCLC; SN12C renal; UO-31 renal; TK-10 renal; ACHN renal; A498 renal; CCRF-CEM leukemia; MOLT-4 leukemia; SR leukemia; RPMI-8226 leukemia; OVCAR-5 ovarian; OVCAR-4 ovarian; SK-OV-3 ovarian; IGROV1 ovarian; OVCAR-3 ovarian; HS 578T breast; NCI/ADR-RES ovarian; OVCAR-8 ovarian; CAKI-1 renal.
Common to all, as to experiment: NCI-60 one-dose screen, 48 h (100 = growth as untreated, 0 = no growth, -100 = all killed)
Holding throughout (conditions): 10 µM unless noted

Compounds without any hit were thinned out: in the full panel of roughly 83,000, 20% have a hit.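 Each cell line was grown in a 96-well plate and treated with one concentration of compound for 48 hours. Values below 10 were considered active.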 Unmarked numbers belong to inactive results. Calls of active or inactive are those of the source.

For the molecule `Cc1cc(C2(c3cc(C)c(OCC(O)CNc4c(C)n(C)n(-c5ccccc5)c4=O)cc3C(C)C)OC(=O)c3ccccc32)c(C(C)C)cc1OCC(O)CNc1c(C)n(C)n(-c2ccccc2)c1=O` (configuration not stated), the growth in the assay with SK-MEL-2 melanoma is -5.35% (active); in the assay on EKVX NSCLC, 16.3%; in the assay on SN12C renal, 26.6%; in the assay on UO-31 renal, 19.1%; in the assay with TK-10 renal it was 24.8%; in the assay with ACHN renal it was 17.1%. Besides, the growth was 55.4% in the assay with A498 renal; 12.3% in the assay with CCRF-CEM leukemia; 13.1% in the assay on MOLT-4 leukemia; 5.65% (active) with SR leukemia; 24.4% with RPMI-8226 leukemia; 50.9% in the assay on OVCAR-5 ovarian. The growth in the assay on OVCAR-4 ovarian was 38.6%; in the assay on SK-OV-3 ovarian, 67.5%; in the assay with IGROV1 ovarian, 43.1%; in the assay on OVCAR-3 ovarian, 15.5%; in the assay with HS 578T breast it was 22.1%; in the assay on NCI/ADR-RES ovarian, 58%.
`Cc1nn(-c2ccccc2)c2ncn(CC(=O)N/N=C/c3ccccc3O)c(=O)c12`: the growth was 55% in the assay on SK-MEL-2 melanoma; 13.3% in the assay with EKVX NSCLC; 47.4% with SN12C renal; 22.6% with UO-31 renal; 63.4% in the assay with TK-10 renal; 21.4% in the assay with ACHN renal. Besides, the growth with A498 renal was 87.2%; in the assay with CCRF-CEM leukemia, 23.9%; in the assay on MOLT-4 leukemia it was 9.42% (active); in the assay with SR leukemia, 13.3%; with RPMI-8226 leukemia it was 45.4%; with OVCAR-8 ovarian, 19.7%. Besides, the growth in the assay with OVCAR-5 ovarian was 63.2%; with OVCAR-4 ovarian it was 39.4%; in the assay on SK-OV-3 ovarian it was 37.7%; in the assay with IGROV1 ovarian, 40.6%; with OVCAR-3 ovarian, 18%; in the assay on HS 578T breast it was 54.9%. Besides, the growth in the assay with NCI/ADR-RES ovarian was 23.3%.
As for `Nc1nn2c(-c3cc4cc(Br)ccc4oc3=O)ccnc2c1N=Nc1ccccc1`, the growth with SK-MEL-2 melanoma was 16.1%; in the assay with EKVX NSCLC it was 36.4%; with SN12C renal, -24.4% (active); in the assay on UO-31 renal it was 30.2%; with TK-10 renal it was 39.9%; in the assay on ACHN renal it was 0.225% (active). The growth was 15.1% in the assay with CAKI-1 renal; -17% (active) in the assay on A498 renal; 87.1% with MOLT-4 leukemia; 1.69% (active) with SR leukemia; 75.2% with RPMI-8226 leukemia; -14.9% (active) with OVCAR-8 ovarian. Also, the growth is 16.8% in the assay on OVCAR-5 ovarian; -6.82% (active) in the assay on SK-OV-3 ovarian; 13.1% in the assay with IGROV1 ovarian; 27.1% in the assay with OVCAR-3 ovarian; -20.7% (active) with HS 578T breast; -16.7% (active) in the assay on NCI/ADR-RES ovarian.
Turning to `O=C(CSc1nc2c(c(=O)[nH]1)CCCC2)Nc1ccccc1C(=O)O`, the growth with SK-MEL-2 melanoma was 98.9%; in the assay with EKVX NSCLC, 99.2%; in the assay on SN12C renal it was 93.3%; with UO-31 renal, 82.3%; with TK-10 renal, 106%; in the assay with ACHN renal it was 106%. For the same molecule, the growth in the assay on CAKI-1 renal is 89.5%; with A498 renal, 173%; with MOLT-4 leukemia it was 99.3%; in the assay with SR leukemia it was 88.5%; in the assay on RPMI-8226 leukemia, 104%; in the assay on OVCAR-8 ovarian, 109%. Moreover, the growth with OVCAR-5 ovarian is 106%; in the assay with SK-OV-3 ovarian, 106%; in the assay on IGROV1 ovarian, 110%; in the assay with OVCAR-3 ovarian it was 91.7%; in the assay with HS 578T breast, 108%.
`CN(C)c1ccc(/C=C/c2n(Cc3ccc4ccccc4c3)c3ccccc3[n+]2Cc2ccc3ccccc3c2)cc1`: the growth is -70.8% (active) in the assay on SK-MEL-2 melanoma; -95.8% (active) with EKVX NSCLC; -80.5% (active) in the assay with SN12C renal; -91.9% (active) in the assay on UO-31 renal; -81.1% (active) in the assay on TK-10 renal; -97.6% (active) in the assay with ACHN renal. For the same molecule, the growth is -82.1% (active) in the assay with A498 renal; -48.5% (active) in the assay with CCRF-CEM leukemia; -38.1% (active) with MOLT-4 leukemia; -29.3% (active) in the assay with SR leukemia; -36.7% (active) with RPMI-8226 leukemia; -31.3% (active) with OVCAR-8 ovarian. The growth in the assay with OVCAR-5 ovarian was -97.6% (active); in the assay on SK-OV-3 ovarian, -80.3% (active); in the assay on IGROV1 ovarian it was -75.9% (active); with OVCAR-3 ovarian it was -45.2% (active); with HS 578T breast, -46.3% (active); with NCI/ADR-RES ovarian, -80.7% (active).
With `N#Cc1c(NC(=O)N2CCOCC2)n(-c2ccc(OC(F)(F)F)cc2)c2cc(F)ccc12`, the growth in the assay on SK-MEL-2 melanoma was 94%; in the assay on EKVX NSCLC it was 90.1%; with SN12C renal, 93.5%; in the assay on UO-31 renal, 104%; in the assay with TK-10 renal, 113%; in the assay with ACHN renal, 93.2%. The growth was 177% in the assay with A498 renal; 85.5% in the assay with CCRF-CEM leukemia; 68.7% in the assay with MOLT-4 leukemia; 80% with SR leukemia; 57.9% with RPMI-8226 leukemia; 99.1% in the assay on OVCAR-8 ovarian. Moreover, the growth with OVCAR-5 ovarian is 88.2%; in the assay with OVCAR-4 ovarian, 87%; in the assay with SK-OV-3 ovarian, 120%; in the assay on IGROV1 ovarian, 105%; in the assay on OVCAR-3 ovarian, 111%; in the assay with HS 578T breast, 102%. Besides, in the assay on NCI/ADR-RES ovarian, the growth was 80.5%.
For `C=CCSc1nnc(-c2c(C)nc3sccn23)o1`, the growth with SK-MEL-2 melanoma is 104%; with EKVX NSCLC it was 76.4%; in the assay with SN12C renal, 96.8%; in the assay with UO-31 renal, 71.8%; in the assay with TK-10 renal it was 124%; with ACHN renal, 88.5%. For the same molecule, the growth with A498 renal was 96.9%; in the assay with CCRF-CEM leukemia, 90.3%; in the assay on MOLT-4 leukemia, 116%; with SR leukemia it was 101%; in the assay with RPMI-8226 leukemia it was 86%; with OVCAR-8 ovarian it was 98.6%. Further, the growth with OVCAR-5 ovarian is 85.8%; in the assay with OVCAR-4 ovarian it was 102%; in the assay on SK-OV-3 ovarian, 98.6%; in the assay with IGROV1 ovarian it was 95.5%; in the assay on OVCAR-3 ovarian it was 131%; with HS 578T breast, 77.1%. Moreover, the growth in the assay with NCI/ADR-RES ovarian is 82.7%.
Take `COc1ccc(N=Nc2c(N)nn3c(N)c(C#N)c(-c4ccc(C)cc4)nc23)cc1`: the growth in the assay on SK-MEL-2 melanoma is 91%; in the assay with EKVX NSCLC it was 36.3%; in the assay on SN12C renal it was 57.7%; in the assay with TK-10 renal it was 101%; in the assay on ACHN renal, 56.8%; in the assay on CAKI-1 renal it was 17.4%. In addition, the growth in the assay with A498 renal is 128%; with CCRF-CEM leukemia it was 8.68% (active); in the assay with MOLT-4 leukemia, 5.8% (active); with SR leukemia, 44.6%; in the assay on RPMI-8226 leukemia it was 3.4% (active); with OVCAR-8 ovarian, 66.3%. Also, the growth with OVCAR-5 ovarian is 99.9%; in the assay with OVCAR-4 ovarian, 53.2%; in the assay with SK-OV-3 ovarian, 90.2%; with IGROV1 ovarian, 33.5%; with OVCAR-3 ovarian, 15.2%; in the assay with HS 578T breast it was 27.7%. The growth in the assay with NCI/ADR-RES ovarian was 62.2%.
For the molecule `Nc1cc(-c2c[nH]c3ccc(Br)cc23)nc2cc(-c3c[nH]c4ccccc34)nn12`, the growth is -66.8% (active) in the assay on SK-MEL-2 melanoma; -67.5% (active) in the assay with EKVX NSCLC; -66.3% (active) in the assay with SN12C renal; -57.3% (active) in the assay on TK-10 renal; -35.5% (active) in the assay on ACHN renal; -48.6% (active) with CAKI-1 renal. Besides, the growth is -77.3% (active) in the assay with A498 renal; -13.8% (active) with CCRF-CEM leukemia; 3.76% (active) with MOLT-4 leukemia; 7.93% (active) in the assay on SR leukemia; 0.137% (active) in the assay on RPMI-8226 leukemia; -54.1% (active) in the assay on OVCAR-8 ovarian. The growth with OVCAR-5 ovarian was -72.7% (active); with OVCAR-4 ovarian it was -5.21% (active); with SK-OV-3 ovarian it was -43.6% (active); with OVCAR-3 ovarian, -34% (active); with HS 578T breast it was -12.4% (active); with NCI/ADR-RES ovarian, -17.9% (active).
In the case of `Cc1ccc(C2CC(c3ccc(S(=O)(=O)NCCNc4nc(N(C)C)nc(N5CCOCC5)n4)cc3)=Nc3c(N)nc(N)nc3N2)cc1` (configuration not stated), the growth in the assay with SK-MEL-2 melanoma is 86.2%; in the assay on EKVX NSCLC, 38.4%; with SN12C renal, 51.5%; in the assay on TK-10 renal it was 96.4%; in the assay with ACHN renal it was 68.2%; with CAKI-1 renal it was 43.4%. In addition, the growth with A498 renal was 105%; in the assay on CCRF-CEM leukemia it was 17.3%; in the assay with MOLT-4 leukemia, 3.09% (active); in the assay on SR leukemia, 1.45% (active); in the assay on RPMI-8226 leukemia, 23.4%; in the assay with OVCAR-8 ovarian, 56.3%. The growth in the assay with OVCAR-5 ovarian was 90%; in the assay on OVCAR-4 ovarian, 55.7%; in the assay with SK-OV-3 ovarian it was 77.2%; in the assay on IGROV1 ovarian, 50.2%; in the assay on OVCAR-3 ovarian, 64.9%; in the assay with HS 578T breast, 47.8%. The growth in the assay on NCI/ADR-RES ovarian was 89.3%.
Take `O=C(Nc1ccc(Cl)c(C(F)(F)F)c1)N1CCN(c2cc(-c3cn(-c4ccccc4)nc3-c3cccc(O)c3)ccn2)CC1`: the growth in the assay with SK-MEL-2 melanoma is -66.9% (active); in the assay with EKVX NSCLC, -0.99% (active); with SN12C renal it was 4.12% (active); in the assay with TK-10 renal it was 8.9% (active); in the assay with ACHN renal it was 3.14% (active); with CAKI-1 renal, 9.06% (active). Besides, the growth in the assay on A498 renal is 38.9%; with CCRF-CEM leukemia it was 0.607% (active); in the assay with MOLT-4 leukemia, 1.52% (active); in the assay with SR leukemia it was 10.8%; in the assay with RPMI-8226 leukemia it was -13.7% (active); in the assay with OVCAR-8 ovarian, 8.11% (active). The growth with OVCAR-5 ovarian is -35.1% (active); with OVCAR-4 ovarian, 13.5%; in the assay on SK-OV-3 ovarian, 24.3%; in the assay with IGROV1 ovarian, 10.8%; with HS 578T breast it was 7.22% (active); in the assay on NCI/ADR-RES ovarian it was -23.9% (active).

The record behind these values is PubChem BioAssay (NCI).
